Here are results for 24 molecules from PubChem BioAssay (NCATS).

Values without a mark were called inactive. Inconclusive results are not listed. Where a call stands in place of a potency, no number is given. Activity calls are given as the source filed them. Unless noted, the call rests on the fitted dose curve; in most records, active means well fitted inhibition curve with a large enough effect; inconclusive means small, poorly fitted or top-dose-only effect; inactive means flat fitted curve, though single readings scatter.

For assay [1], the target named is Ubiquitin carboxyl-terminal hydrolase 1 (Homo sapiens) (UniProt O94782). Kind of assay: Inhibitors of USP1/UAF1: Pilot qHTS (AID 504865). Further: nearly all actives have a fitted effect of over 35% in size. Further: potency means the concentration at half of the fitted maximal effect. Put shortly: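 USP1/UAF1 complex (1nM) preincubated with compound 15 min at room temperature, then Ub-Rho substrate (150nM final) added. Fluorescence read kinetically at 480/540 nm, 6 reads every 60 seconds. Buffer: 50mM HEPES pH 7.8, 0.5mM EDTA, 0.1 mg/ml BSA, 1mM TCEP, 0.01% Tween-20.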
Chain of Ubiquitin carboxyl-terminal hydrolase 1 (Homo sapiens) (O94782 whole entry, looked up): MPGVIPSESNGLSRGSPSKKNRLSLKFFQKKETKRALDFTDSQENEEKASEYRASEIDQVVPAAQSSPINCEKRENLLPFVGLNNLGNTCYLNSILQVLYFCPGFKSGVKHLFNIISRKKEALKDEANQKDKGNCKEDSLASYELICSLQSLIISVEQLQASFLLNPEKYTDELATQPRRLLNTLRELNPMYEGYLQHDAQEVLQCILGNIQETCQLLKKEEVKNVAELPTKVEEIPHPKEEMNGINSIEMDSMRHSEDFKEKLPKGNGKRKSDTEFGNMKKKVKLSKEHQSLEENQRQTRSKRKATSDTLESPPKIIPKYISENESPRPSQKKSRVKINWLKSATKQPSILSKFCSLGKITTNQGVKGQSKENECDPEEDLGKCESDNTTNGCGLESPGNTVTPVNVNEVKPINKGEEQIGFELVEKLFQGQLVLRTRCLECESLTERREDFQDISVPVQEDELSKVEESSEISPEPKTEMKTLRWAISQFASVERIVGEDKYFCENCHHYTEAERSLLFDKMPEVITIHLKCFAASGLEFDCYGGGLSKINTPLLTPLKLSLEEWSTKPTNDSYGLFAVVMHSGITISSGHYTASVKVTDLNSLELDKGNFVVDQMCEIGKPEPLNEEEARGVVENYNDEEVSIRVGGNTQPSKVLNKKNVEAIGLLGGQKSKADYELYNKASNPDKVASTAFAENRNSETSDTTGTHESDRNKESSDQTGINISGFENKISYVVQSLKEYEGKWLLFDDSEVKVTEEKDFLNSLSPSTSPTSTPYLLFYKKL

Assay [2] addresses DNA dC->dU-editing enzyme APOBEC-3G (Homo sapiens) (UniProt Q9HC16). Kind of assay: qHTS for inhibitors of Vif-A3G interactions: Validation (AID 588379). Put shortly: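 Yellow fluorescence (Ex 488, Em 500-530) of Vif-coexpressing HeLa A3G-eYFP cells, scanned by Acumen cytometer, reports blocked A3G degradation. Cells plated at 700/well overnight at 37 deg C before compound addition, then a further overnight compound incubation at 37 deg C.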

The target of assay [3] is Androgen receptor (Homo sapiens) (UniProt P10275). Kind of assay: qHTS assay for small molecule agonists of androgen receptor signaling (AID 588515; active means well fitted curve in the direction sought with a large enough effect in the signal ratio, with a control signal flat; the % refers to the signal ratio). The conditions noted are these: AR-UAS-bla HEK293, beta-lactamase ratio, agonist 16 h; active compounds read high. An outline of the steps: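 Stimulation of an AR-responsive β-lactamase reporter in GripTite HEK293 cells was measured after 16 h compound exposure at 37 °C, via CCF4 fluorescence after 2 h RT. EC50 from Hill fits, normalized to R1881 at 30 nM.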
Chain of Androgen receptor (Homo sapiens) (P10275 whole entry, looked up): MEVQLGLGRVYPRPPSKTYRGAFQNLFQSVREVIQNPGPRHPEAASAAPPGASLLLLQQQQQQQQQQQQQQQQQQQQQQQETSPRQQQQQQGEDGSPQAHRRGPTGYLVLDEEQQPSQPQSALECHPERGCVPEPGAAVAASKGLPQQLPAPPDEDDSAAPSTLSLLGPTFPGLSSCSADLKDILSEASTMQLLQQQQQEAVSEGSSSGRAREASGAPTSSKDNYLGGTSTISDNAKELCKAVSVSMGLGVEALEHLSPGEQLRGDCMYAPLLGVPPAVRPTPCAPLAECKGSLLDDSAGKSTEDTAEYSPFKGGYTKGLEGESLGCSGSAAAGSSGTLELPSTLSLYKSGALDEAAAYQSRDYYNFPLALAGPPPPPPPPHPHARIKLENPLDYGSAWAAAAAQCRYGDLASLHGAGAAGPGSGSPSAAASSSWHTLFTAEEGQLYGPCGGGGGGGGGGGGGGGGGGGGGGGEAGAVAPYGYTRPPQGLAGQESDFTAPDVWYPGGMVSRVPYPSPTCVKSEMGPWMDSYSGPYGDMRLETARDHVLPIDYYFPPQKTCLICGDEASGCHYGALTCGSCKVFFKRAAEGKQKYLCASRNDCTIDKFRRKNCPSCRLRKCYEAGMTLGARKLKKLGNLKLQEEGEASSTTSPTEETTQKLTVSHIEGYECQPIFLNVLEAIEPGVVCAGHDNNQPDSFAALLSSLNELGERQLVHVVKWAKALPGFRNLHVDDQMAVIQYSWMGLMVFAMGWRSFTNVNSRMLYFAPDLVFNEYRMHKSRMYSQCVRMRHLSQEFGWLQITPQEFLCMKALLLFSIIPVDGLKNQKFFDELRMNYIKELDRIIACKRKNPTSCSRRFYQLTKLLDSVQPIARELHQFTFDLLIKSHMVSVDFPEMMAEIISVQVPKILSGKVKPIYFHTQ
For orientation: In qHTS, concentration-response curves come from the screen itself.

Assay [4] has the same target. Kind of assay: qHTS assay for small molecule antagonists of androgen receptor signaling (AID 588516; active means well fitted curve in the direction sought with a large enough effect in the signal ratio, with a control signal flat, not every such curve was filed as active; the % refers to the signal ratio). Put shortly: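 AR-UAS-bla-GripTite HEK 293 cells (2000/well, 5 h at 37 C) received compound titrations, then R1881 at 10 nM final; after 16 h at 37 C, CCF4 dye 2 h RT, beta-lactamase fluorescence read; IC50 from Hill fits.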
The target in assay [5] is Bile acid receptor (Homo sapiens) (UniProt Q96RI1). Kind of assay: qHTS assay for small molecule antagonists of farnesoid X receptor signaling (AID 588526; calls by dose curve). An outline of the steps:
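Antagonist mode: titrated compounds tested against chenodeoxycholic acid stimulation (normalized to 50 uM CDCA and DMSO) in GeneBLAzer HEK293T cells for 16 h. Beta-lactamase read by CCF4 fluorescence; IC50 from Hill fits.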

Chain of DNA dC->dU-editing enzyme APOBEC-3G (Homo sapiens) (Q9HC16 whole entry, looked up): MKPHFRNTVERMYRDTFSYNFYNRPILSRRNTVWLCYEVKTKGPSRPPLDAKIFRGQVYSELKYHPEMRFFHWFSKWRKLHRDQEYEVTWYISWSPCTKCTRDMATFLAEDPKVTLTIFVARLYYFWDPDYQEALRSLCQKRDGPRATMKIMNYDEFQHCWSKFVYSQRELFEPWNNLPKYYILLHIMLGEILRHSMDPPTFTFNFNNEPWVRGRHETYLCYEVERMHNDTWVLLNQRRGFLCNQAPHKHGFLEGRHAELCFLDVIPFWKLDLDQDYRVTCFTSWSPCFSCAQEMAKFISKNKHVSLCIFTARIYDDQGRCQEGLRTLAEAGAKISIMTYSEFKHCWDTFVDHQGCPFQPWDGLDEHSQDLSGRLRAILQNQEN
Chain of Bile acid receptor (Homo sapiens) (Q96RI1 whole entry, looked up): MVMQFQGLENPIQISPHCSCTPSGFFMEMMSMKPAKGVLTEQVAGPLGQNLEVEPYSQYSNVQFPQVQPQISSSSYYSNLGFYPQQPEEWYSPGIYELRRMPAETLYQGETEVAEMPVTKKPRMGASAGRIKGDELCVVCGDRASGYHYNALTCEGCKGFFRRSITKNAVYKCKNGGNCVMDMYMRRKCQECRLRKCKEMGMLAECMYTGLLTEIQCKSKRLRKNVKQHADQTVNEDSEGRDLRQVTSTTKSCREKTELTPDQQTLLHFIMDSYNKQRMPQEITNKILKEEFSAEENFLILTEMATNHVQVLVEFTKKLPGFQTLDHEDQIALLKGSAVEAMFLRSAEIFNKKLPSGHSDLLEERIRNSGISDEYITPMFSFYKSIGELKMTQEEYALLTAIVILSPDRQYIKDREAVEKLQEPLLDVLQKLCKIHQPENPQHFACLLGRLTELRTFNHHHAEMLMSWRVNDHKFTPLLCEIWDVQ

With `CC[C@H](NC(C)C)[C@H](O)c1ccc(O)c2[nH]c(=O)ccc12`, the Potency entry in assay [1] was “inactive”. The outcome in assay [2] was inactive.
As to `CC(C)(Sc1cc(C(C)(C)C)c(O)c(C(C)(C)C)c1)Sc1cc(C(C)(C)C)c(O)c(C(C)(C)C)c1`, in assay [1], the Potency entry is “inactive”.
`O=c1oc2c(O)c(O)cc3c(=O)oc4c(O)c(O)cc1c4c23`: in assay [2], the molecule was called inactive.
Consider `Nc1[nH]c(=O)ncc1F`, for which the Potency entry in assay [1] is “inactive”.
For `Cc1nnc(NS(=O)(=O)c2ccc(N)cc2)s1`, the Potency entry in assay [1] is “inactive”. In addition, the activation in assay [3] is -1.65%. For the same molecule, the call in assay [4] was inactive.
For the molecule `O=C(N[C@H](CO)[C@H](O)c1ccc([N+](=O)[O-])cc1)C(Cl)Cl`, the Potency result in assay [1] is “inactive”. Besides, in assay [2], the molecule was classed as inactive.
With `COc1nc(N)nc2c1ncn2[C@@H]1O[C@H](CO)[C@@H](O)[C@@H]1O`, the Potency in assay [1] was 22.4 µM (active).
On the same count and under the same terms, to `CC(=O)CC(c1ccccc1)c1c(O)c2ccccc2oc1=O` (stereo not given) belongs “inactive”; to `COc1cnc(NS(=O)(=O)c2ccc(N)cc2)nc1`, “inactive”.
For the molecule `O=S(=O)(c1cccc2cnccc12)N1CCCNCC1`, the Potency entry in assay [1] is “inactive”. In assay [2], the call was inactive.
Take `CC1=NN(c2ccccc2)C(=O)C1`: in assay [1], the Potency result is “inactive”. The molecule was called inactive in assay [2] and in assay [5].
On to `Cc1cccc(Nc2ccncc2S(=O)(=O)NC(=O)NC(C)C)c1`, for which, in assay [1], the Potency entry is “inactive”.
Consider `S=P(N1CC1)(N1CC1)N1CC1`, for which the Potency result in assay [1] was “inactive”. In assay [5], the result was inactive.
Consider `COc1ccc(C(=O)CC(=O)c2ccc(C(C)(C)C)cc2)cc1`, for which, in assay [1], the Potency result is “inactive”.
Regarding `CN1CCCC(n2nc(Cc3ccc(Cl)cc3)c3ccccc3c2=O)CC1` (stereo not given), in assay [1], the Potency result was “inactive”.
The same measure, in the same setting: the value for `CN1CCN(c2c(F)cc3c(=O)c(C(=O)O)cn(CCF)c3c2F)CC1` was “inactive”; that for `COC(=O)Nc1nc2ccc(Sc3ccccc3)cc2[nH]1` was “inactive”.
Take `Nc1ccc(S(=O)(=O)Nc2ccccn2)cc1`: in assay [1], the Potency result was “inactive”.
On to `COc1cc2c(Nc3ccc(Br)cc3F)ncnc2cc1OCC1CCN(C)CC1`, for which, in assay [1], the Potency entry was “inactive”.
With `Cc1noc(NS(=O)(=O)c2ccc(N)cc2)c1C`, the Potency result in assay [1] is “inactive”. Further, the molecule was classed as inactive in assay [2] and in assay [5].
As to `Cc1ccnc2c1NC(=O)c1cccnc1N2C1CC1`, in assay [1], the Potency result is “inactive”. In addition, the molecule was classed as inactive in assay [5].
Regarding `COC(=O)Nc1nc2ccc(S(=O)c3ccccc3)cc2[nH]1` (stereo not given), the Potency entry in assay [1] was “inactive”.
`CCn1cc(C(=O)O)c(=O)c2cc(F)c(N3CCNCC3)nc21`: the Potency result in assay [1] is “inactive”.
In the case of `COc1cc([C@@H]2c3cc4c(cc3[C@H](O)[C@H]3COC(=O)[C@H]23)OCO4)cc(OC)c1OC`, the molecule was called inactive in assay [2].
